Source: PubChem BioAssay (EPA / NIEHS)
Records with an inconclusive call do not appear. Activity calls are given as the source filed them. Rule for the calls: active = hit-call score of the fitted dose curve at least 0.9, where 1 is the maximum; inconclusive = response in the unintended direction; inactive = score below 0.9.

Experiments:
[1] = target: zebrafish Thyroid Hormone Receptor alpha (TRa), thraa (gene 30670) (UniProt Q98867); experiment: ATG_zfTRa_XSP1: Attagene TRANS-FACTORIAL Multi-Species (XSP1) HepG2 Assay for zebrafish Thyroid Hormone Receptor alpha (TRa) (AID 2283807)
Procedure, shortened: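 Reporter transcripts driven by a chimeric zebrafish TRa–Gal4 protein were measured by RT-PCR with fluorescent labelling and capillary electrophoresis. These came from transiently transfected HepG2 cells after 24 h chemical exposure, with 3 nM 6-alpha-fluorotestosterone added; baseline was DMSO.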

[2] = target: human Thyroid hormone Receptor beta (TRb), THRB (gene 7068) (UniProt P10828); experiment: ATG_hTRb_XSP1: Attagene TRANS-FACTORIAL Multi-Species (XSP1) HepG2 Assay for human Thyroid hormone Receptor beta (TRb) (AID 2283808)
Procedure, shortened: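 Readout is reporter mRNA induction measured by RT-PCR, fluorescent labelling and capillary electrophoresis, fitted upward relative to DMSO. Transiently transfected human HepG2 cells expressing NR-Gal4 chimeras were dosed for 24 h, medium containing 3 nM 6-alpha-fluorotestosterone.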

[3] = target: zebrafish Thyroid Hormone Receptor beta (TRb), thrb (gene 30607) (UniProt Q9PVE4); experiment: ATG_zfTRb_XSP1: Attagene TRANS-FACTORIAL Multi-Species (XSP1) HepG2 Assay for zebrafish Thyroid Hormone Receptor beta (TRb) (AID 2283809)
Procedure, shortened: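 HepG2 cells transiently transfected with multiplexed GAL4-UAS reporter units expressing chimeric zebrafish TRb–Gal4. Dosed 24 h with 3 nM 6-alpha-fluorotestosterone present; reporter mRNA measured by RT-PCR, HpaI digestion and capillary electrophoresis; gain of signal versus DMSO.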

[4] = ATG_M_06_XSP2: Attagene TRANS-FACTORIAL Multi-Species (XSP2) HepG2 Assay for M06 Transcription Factor (Internal Marker) (AID 2283811);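 note: internal background marker reporter mRNA measured by RT-PCR and capillary electrophoresis; hits are increases in signal above the DMSO baseline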
Procedure, shortened: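 Readout: fluorescent reporter-mRNA peaks by capillary electrophoresis after RT-PCR and HpaI digest, scored upward relative to DMSO. Transfected HepG2, 24 h chemical exposure, with 3 nM 6-alpha-fluorotestosterone and 1.5 nM norgestrel added.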

[5] = test system: turtle Estrogen Receptor (ERa), gene 101933533; experiment: ATG_trERa_XSP2: Attagene TRANS-FACTORIAL Multi-Species (XSP2) HepG2 Assay for turtle Estrogen Receptor (ERa) (AID 2283812);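 note: actives raise reporter signal above DMSO so AC50 reflects agonist activity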
Procedure, shortened: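 Readout is reporter mRNA quantified by RT-PCR with capillary electrophoresis after 24 h compound exposure, increase relative to DMSO. Uses transiently transfected human HepG2 liver cells carrying a chimeric turtle ERa-Gal4 receptor driving GAL4-UAS reporters.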

[6] = target: GAL4 Transcription Factor (Internal Marker), GAL4 (gene 855828) (UniProt P04386); experiment: ATG_GAL4_XSP2: Attagene TRANS-FACTORIAL Multi-Species (XSP2) HepG2 Assay for GAL4 Transcription Factor (Internal Marker) (AID 2283814);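 note: GAL4 reporter mRNA background control in MRTU transfected cells not a receptor target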
Procedure, shortened: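 Background-control readout: gain-of-signal fitted against DMSO. After 24 h exposure of transfected HepG2 (MRTU, GAL4-UAS reporters; 3 nM 6-alpha-fluorotestosterone, 1.5 nM norgestrel present), transcripts quantified by RT-PCR and capillary electrophoresis fluorescence.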

[7] = target: zebrafish Estrogen Receptor (ER1), esr1 (gene 259252) (UniProt P57717); experiment: ATG_zfER1_XSP2: Attagene TRANS-FACTORIAL Multi-Species (XSP2) HepG2 Assay for zebrafish Estrogen Receptor (ER1) (AID 2283816)
Procedure, shortened: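 After 24 h compound exposure, RNA from transfected HepG2 cells was reverse-transcribed and reporter transcripts resolved by capillary electrophoresis. The TRANS format reads exogenous zebrafish ER1-Gal4 chimera activity on GAL4-UAS elements; gain of signal against DMSO.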

[8] = target: chicken Estrogen Receptor (ERa), ESR1 (gene 396099) (UniProt P06212); experiment: ATG_chERa_XSP2: Attagene TRANS-FACTORIAL Multi-Species (XSP2) HepG2 Assay for chicken Estrogen Receptor (ERa) (AID 2283817);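 note: actives raise reporter signal above DMSO so AC50 reflects ER activation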
Description: ATG_XSP2_multi-species_TRANS is a cell-based, multiplexed assay created by modifying the existing Attagene TRANS-FACTORIAL system to include a panel of nuclear receptors from some or all the following species: human (Homo sapiens), mouse (Mus musculus), frog (Xenopus laevis), zebrafish (Danio rerio), chicken (Gallus gallus), and turtle (Chrysemys picta). The ECOTOX-FACTORIAL format uses HepG2, a human liver cell line, with measurements taken at 24 hours after chemical dosing in a 24-well plate. Xsp2 included 3 nM 6-alpha-fluorotestosterone and 1.5 nM norgestrel to stimulate the androgen receptor.ATG_chERa_XSP2 is one of 29 assay components measured or calculated from the ATG_XSP2_multi-species_TRANS assay. It is designed to make measurements of mRNA induction, a form of inducible reporter, as detected with fluorescence intensity signals by Reverse transcription polymerase chain reaction (RT-PCR) and Capillary electrophoresis technology.The assay endpoint ATG_chERa_XSP2 was analyzed in the positive analysis fitting direction relative to DMSO as the negative control and baseline of activity. […] Furthermore, this assay endpoint can be referred to as a primary readout, because this assay has produced multiple assay endpoints where this one serves a reporter gene function. […]

[9] = test system: zebrafish Estrogen Receptor (ER2a), gene 317734; experiment: ATG_zfER2a_XSP2: Attagene TRANS-FACTORIAL Multi-Species (XSP2) HepG2 Assay for zebrafish Estrogen Receptor (ER2a) (AID 2283818);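 note: hits raise reporter mRNA so AC50 reflects activation of zebrafish ER2a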
Procedure, shortened: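 Multiplexed trans-reporter readout: RT-PCR then capillary electrophoresis of reporter transcripts after 24 h compound treatment. Human HepG2 carries transfected zebrafish ER2a-Gal4 chimera; 3 nM 6-alpha-fluorotestosterone plus 1.5 nM norgestrel present. Induction scored against DMSO.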

[10] = ATG_XTT_Cytotoxicity_XSP1: Cytotoxicity Assessment in the Attagene TRANS-FACTORIAL Multi-Species (XSP1) HepG2 Assay (AID 2283810)
Procedure, shortened: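 XTT viability readout taken at 24 hours post-dosing in HepG2 liver cells co-treated with 3 nM 6-alpha-fluorotestosterone. Signal loss relative to DMSO controls reflects cytotoxicity.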

Sequence of zebrafish Thyroid Hormone Receptor alpha (TRa), thraa (gene 30670) (Q98867 whole entry, looked up, the tested form may be a part): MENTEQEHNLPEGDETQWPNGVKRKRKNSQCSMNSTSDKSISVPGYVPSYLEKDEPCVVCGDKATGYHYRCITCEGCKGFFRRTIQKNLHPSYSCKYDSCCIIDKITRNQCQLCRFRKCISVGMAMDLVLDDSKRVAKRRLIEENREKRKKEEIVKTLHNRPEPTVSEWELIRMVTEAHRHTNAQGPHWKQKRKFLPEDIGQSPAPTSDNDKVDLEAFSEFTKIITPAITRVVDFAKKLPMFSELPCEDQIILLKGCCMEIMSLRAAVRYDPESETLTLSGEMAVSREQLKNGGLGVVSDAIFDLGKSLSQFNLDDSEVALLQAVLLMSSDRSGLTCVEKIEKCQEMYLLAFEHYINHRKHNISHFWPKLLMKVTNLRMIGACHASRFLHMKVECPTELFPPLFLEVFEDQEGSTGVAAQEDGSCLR
Sequence of zebrafish Thyroid Hormone Receptor beta (TRb), thrb (gene 30607) (Q9PVE4 whole entry, looked up, the tested form may be a part): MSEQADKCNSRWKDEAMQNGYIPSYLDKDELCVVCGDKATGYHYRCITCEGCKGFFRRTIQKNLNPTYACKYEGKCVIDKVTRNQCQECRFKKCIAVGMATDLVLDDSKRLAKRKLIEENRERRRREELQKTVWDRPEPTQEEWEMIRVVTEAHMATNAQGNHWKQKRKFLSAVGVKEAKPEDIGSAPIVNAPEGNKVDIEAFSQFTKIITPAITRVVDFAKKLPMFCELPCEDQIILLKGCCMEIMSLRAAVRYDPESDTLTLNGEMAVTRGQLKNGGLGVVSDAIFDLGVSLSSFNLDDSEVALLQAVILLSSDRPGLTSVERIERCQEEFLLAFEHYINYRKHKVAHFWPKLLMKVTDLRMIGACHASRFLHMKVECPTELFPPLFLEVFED
Sequence of human Thyroid hormone Receptor beta (TRb), THRB (gene 7068) (P10828 whole entry, looked up, the tested form may be a part): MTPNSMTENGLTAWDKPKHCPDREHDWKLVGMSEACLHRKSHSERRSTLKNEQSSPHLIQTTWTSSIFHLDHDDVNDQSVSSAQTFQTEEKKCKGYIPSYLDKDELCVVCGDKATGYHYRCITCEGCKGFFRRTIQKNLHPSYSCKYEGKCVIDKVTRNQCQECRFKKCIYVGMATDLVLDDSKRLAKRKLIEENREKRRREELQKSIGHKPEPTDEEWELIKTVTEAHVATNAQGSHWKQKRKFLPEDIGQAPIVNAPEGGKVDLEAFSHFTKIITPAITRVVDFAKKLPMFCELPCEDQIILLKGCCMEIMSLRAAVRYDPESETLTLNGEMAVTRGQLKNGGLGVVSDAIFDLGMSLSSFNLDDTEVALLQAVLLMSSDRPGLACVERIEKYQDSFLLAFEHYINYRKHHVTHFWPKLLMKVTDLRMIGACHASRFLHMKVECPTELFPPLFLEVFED
Sequence of zebrafish Estrogen Receptor (ER1), esr1 (gene 259252) (P57717 whole entry, looked up, the tested form may be a part): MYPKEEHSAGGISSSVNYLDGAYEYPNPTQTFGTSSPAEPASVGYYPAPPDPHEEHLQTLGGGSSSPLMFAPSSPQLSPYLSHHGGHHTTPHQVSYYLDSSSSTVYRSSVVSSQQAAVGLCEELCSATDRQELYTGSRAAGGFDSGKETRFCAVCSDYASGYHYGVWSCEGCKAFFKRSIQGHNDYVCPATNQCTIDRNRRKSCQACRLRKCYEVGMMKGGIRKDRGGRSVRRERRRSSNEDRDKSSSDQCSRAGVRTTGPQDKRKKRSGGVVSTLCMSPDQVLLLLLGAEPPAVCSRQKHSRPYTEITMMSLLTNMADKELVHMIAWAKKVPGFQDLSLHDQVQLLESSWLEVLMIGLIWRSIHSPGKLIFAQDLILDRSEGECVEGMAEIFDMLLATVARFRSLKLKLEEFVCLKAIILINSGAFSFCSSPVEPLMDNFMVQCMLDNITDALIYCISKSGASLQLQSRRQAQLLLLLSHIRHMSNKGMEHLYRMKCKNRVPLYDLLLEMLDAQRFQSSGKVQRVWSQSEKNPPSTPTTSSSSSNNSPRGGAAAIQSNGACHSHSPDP
Sequence of chicken Estrogen Receptor (ERa), ESR1 (gene 396099) (P06212 whole entry, looked up): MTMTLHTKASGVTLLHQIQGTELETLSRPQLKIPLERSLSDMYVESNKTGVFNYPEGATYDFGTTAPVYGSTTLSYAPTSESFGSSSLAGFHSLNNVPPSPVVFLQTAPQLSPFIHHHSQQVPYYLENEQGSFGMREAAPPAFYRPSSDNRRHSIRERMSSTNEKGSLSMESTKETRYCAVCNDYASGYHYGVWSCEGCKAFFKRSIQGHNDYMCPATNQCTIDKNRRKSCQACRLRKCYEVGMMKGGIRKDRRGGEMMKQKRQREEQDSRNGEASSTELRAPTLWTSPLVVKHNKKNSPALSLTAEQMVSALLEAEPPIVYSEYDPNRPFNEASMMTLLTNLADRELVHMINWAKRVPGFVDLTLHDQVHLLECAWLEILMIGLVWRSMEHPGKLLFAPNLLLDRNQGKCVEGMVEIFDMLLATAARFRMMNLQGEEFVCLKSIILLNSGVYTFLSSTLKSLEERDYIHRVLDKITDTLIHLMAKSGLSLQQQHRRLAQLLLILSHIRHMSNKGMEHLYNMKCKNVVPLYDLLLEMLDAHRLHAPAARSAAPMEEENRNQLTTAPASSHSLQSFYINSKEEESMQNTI
Sequence of GAL4 Transcription Factor (Internal Marker), GAL4 (gene 855828) (P04386 whole entry, looked up, the tested form may be a part): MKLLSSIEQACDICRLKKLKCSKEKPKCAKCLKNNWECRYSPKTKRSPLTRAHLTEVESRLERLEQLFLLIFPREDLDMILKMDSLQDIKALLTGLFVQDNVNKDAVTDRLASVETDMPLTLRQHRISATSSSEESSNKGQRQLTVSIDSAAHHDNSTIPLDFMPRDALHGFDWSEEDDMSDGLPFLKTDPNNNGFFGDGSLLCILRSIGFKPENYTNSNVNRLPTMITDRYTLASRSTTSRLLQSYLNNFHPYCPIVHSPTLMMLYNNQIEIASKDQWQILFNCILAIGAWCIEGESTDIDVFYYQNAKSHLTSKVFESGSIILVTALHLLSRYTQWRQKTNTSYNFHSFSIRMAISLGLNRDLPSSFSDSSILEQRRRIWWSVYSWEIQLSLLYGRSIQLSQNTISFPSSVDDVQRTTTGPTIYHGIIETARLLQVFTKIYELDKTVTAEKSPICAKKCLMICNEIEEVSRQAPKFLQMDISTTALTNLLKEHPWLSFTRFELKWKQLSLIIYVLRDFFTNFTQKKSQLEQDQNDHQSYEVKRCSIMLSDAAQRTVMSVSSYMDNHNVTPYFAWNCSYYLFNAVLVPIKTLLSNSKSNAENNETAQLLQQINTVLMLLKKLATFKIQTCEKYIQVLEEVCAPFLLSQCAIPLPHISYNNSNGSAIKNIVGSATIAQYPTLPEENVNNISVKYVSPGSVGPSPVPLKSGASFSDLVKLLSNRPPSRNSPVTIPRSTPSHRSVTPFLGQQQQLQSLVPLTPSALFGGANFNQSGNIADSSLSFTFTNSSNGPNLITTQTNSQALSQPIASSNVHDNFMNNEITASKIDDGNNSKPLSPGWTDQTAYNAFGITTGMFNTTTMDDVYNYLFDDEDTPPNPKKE

SMILES | outcome [1] | outcome [2] | outcome [3] | outcome [4] | AC50 [5] | outcome [6] | AC50 [7] | AC50 [8] | AC50 [9] | outcome [10]
O=C(c1ccccc1)c1ccc(O)cc1O | inactive | inactive | inactive | inactive | 2.81 µM (active) | inactive | 10 µM (active) | 2.77 µM (active) | 4.68 µM (active) | –
C[C@]12CC[C@H]3C(=CCc4cc(O)ccc43)[C@@H]1CCC2=O | inactive | inactive | inactive | inactive | 0.0129 µM (active) | – | 0.086 µM (active) | 0.0146 µM (active) | 0.0147 µM (active) | inactive
